According to paper PMC7862700, “An all-to-all approach to the identification of sequence-specific readers for epigenetic DNA modifications on cytosine”:

Assays:
Test in all cases: DAPPL (digital affinity profiling via proximity ligation, sequencing); 10 mM Tris-HCl pH 7.5, 50 mM NaCl, 1 mM DTT, 4% glycerol, room temperature, 30 min; GST-TFs on glutathione beads, 16-mer random dsDNA library, 0.1% formaldehyde crosslink after washing; high values mean tight binding
FEV = target: T1, FEV (Homo sapiens, UniProt Q99581 1-238); settings: protein: recombinant; tags: N-terminal GST; dsDNA, one strand shown
T1 sequence: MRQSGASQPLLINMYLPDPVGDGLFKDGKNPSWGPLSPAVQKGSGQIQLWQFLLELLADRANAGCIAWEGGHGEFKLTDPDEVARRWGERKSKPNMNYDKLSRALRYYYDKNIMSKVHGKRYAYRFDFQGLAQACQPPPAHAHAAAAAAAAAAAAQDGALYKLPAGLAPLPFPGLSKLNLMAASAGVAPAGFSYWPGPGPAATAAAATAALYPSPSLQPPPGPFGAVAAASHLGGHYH
Method in brief: (§1)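 Sequencing on an Illumina NextSeq500 followed washing, crosslinking with 0.1% formaldehyde, proximity ligation (BsaI/T4 ligase, 1 h, 37 °C) and PCR amplification of pools that had been incubated for 30 min at room temperature with 200 nmole of a random double-stranded 16-mer DNA library in Tris/NaCl/DTT/glycerol buffer. Each pool held DNA-barcoded human transcription factors, expressed in yeast as GST fusions and captured on glutathione beads, plus a tag-only sample. Binding signal is a hexamer's read frequency for a factor divided by its frequency in the tag-only sample.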

ETV5 = ETV5 (Homo sapiens, UniProt P41161 1-510); settings: protein: recombinant; tags: N-terminal GST; dsDNA, one strand shown
Method in brief: as §1

HSF1 = HSF1 (Homo sapiens, UniProt Q00613 1-529); settings: protein: recombinant; tags: N-terminal GST; chain copies: 3; dsDNA, one strand shown
Method in brief: as §1

SPIC = target: T2, SPIC (Homo sapiens, UniProt Q8N5J4 1-248); settings: protein: recombinant; tags: N-terminal GST; dsDNA, one strand shown
T2 sequence: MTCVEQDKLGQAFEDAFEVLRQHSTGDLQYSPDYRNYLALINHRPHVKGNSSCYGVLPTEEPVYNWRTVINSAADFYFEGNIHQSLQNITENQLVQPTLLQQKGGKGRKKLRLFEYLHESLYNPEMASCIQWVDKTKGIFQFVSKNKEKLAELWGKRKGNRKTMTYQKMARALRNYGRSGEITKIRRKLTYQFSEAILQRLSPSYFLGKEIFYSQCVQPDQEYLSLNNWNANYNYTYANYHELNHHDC
Method in brief: as §1

ELF4 = ELF4 (Homo sapiens, UniProt Q99607 1-663); settings: protein: recombinant; tags: N-terminal GST; dsDNA, one strand shown
Method in brief: as §1

ELK4 = target: T3, ELK4 (Homo sapiens, UniProt P28324-2 1-405); settings: protein: recombinant; tags: N-terminal GST; dsDNA, one strand shown
T3 sequence: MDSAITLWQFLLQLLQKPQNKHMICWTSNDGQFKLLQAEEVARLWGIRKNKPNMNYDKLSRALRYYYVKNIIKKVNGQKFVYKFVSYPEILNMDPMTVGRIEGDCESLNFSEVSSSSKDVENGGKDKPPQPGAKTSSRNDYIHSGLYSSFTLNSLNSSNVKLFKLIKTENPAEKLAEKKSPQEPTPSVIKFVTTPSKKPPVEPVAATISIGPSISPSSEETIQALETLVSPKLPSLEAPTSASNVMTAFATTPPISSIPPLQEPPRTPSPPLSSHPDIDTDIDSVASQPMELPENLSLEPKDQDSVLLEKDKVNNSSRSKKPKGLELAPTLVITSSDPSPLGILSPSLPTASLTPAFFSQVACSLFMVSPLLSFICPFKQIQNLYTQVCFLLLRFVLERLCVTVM
Method in brief: as §1

ETV2 = target: T4, ETV2 (Homo sapiens, UniProt O00321 1-342); settings: protein: recombinant; tags: N-terminal GST; dsDNA, one strand shown
T4 sequence: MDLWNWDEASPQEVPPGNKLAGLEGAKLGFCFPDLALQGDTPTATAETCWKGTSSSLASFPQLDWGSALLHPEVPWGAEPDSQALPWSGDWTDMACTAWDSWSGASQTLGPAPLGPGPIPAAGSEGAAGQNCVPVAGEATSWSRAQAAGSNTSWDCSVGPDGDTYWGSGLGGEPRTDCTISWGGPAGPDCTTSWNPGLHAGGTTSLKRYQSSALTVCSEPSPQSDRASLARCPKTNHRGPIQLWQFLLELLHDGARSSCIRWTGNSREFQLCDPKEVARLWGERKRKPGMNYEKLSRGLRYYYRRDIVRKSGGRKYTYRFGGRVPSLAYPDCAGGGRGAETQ
Method in brief: as §1

ELF3 = target: T5, ELF3 (Homo sapiens, UniProt P78545 1-371); settings: protein: recombinant; tags: N-terminal GST; dsDNA, one strand shown
T5 sequence: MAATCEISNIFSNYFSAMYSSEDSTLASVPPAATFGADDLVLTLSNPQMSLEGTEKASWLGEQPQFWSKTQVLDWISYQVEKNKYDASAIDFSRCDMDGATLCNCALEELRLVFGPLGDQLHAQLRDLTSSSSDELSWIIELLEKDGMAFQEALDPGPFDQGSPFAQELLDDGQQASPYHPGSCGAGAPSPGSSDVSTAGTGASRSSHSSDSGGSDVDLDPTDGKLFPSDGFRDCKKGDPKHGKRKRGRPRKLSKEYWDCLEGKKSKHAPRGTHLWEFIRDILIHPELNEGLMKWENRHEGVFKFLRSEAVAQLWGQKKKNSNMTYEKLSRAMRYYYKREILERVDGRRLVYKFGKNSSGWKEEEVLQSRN
Method in brief: as §1

ETV1 = ETV1 (Homo sapiens, UniProt P50549 1-477); settings: protein: recombinant; tags: N-terminal GST; dsDNA, one strand shown
Method in brief: as §1

ERF = target: T6, ERF (Homo sapiens, UniProt P50548 1-548); settings: protein: recombinant; tags: N-terminal GST; dsDNA, one strand shown
T6 sequence: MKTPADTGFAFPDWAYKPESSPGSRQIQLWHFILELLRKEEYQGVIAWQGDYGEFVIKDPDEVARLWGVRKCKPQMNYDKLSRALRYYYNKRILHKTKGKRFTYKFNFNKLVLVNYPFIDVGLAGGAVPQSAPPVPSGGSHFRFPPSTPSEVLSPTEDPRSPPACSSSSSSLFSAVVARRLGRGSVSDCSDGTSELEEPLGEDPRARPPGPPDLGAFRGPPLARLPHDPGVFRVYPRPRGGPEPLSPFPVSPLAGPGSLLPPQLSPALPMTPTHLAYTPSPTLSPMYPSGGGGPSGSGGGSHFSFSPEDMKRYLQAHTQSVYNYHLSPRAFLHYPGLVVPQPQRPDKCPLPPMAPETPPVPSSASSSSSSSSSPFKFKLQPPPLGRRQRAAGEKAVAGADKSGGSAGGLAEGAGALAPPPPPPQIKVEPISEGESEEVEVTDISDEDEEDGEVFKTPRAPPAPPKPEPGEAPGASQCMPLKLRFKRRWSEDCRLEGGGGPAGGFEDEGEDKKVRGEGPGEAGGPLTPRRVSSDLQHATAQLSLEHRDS
Method in brief: as §1

ETV3L = target: T7, ETV3L (Homo sapiens, UniProt Q6ZN32 1-361); settings: protein: recombinant; tags: N-terminal GST; dsDNA, one strand shown
T7 sequence: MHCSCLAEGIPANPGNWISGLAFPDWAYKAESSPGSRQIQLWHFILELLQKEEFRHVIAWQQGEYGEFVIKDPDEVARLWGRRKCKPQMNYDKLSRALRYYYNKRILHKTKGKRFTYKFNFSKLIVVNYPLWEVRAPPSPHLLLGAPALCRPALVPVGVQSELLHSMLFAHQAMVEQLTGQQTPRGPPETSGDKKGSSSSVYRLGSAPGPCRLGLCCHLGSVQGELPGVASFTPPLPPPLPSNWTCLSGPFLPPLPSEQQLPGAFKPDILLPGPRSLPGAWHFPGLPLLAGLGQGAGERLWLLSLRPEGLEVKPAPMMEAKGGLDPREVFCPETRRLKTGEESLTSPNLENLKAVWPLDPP
Method in brief: as §1

ETS2 = target: T8, ETS2 (Homo sapiens, UniProt P15036 1-469); settings: protein: recombinant; tags: N-terminal GST; dsDNA, one strand shown
T8 sequence: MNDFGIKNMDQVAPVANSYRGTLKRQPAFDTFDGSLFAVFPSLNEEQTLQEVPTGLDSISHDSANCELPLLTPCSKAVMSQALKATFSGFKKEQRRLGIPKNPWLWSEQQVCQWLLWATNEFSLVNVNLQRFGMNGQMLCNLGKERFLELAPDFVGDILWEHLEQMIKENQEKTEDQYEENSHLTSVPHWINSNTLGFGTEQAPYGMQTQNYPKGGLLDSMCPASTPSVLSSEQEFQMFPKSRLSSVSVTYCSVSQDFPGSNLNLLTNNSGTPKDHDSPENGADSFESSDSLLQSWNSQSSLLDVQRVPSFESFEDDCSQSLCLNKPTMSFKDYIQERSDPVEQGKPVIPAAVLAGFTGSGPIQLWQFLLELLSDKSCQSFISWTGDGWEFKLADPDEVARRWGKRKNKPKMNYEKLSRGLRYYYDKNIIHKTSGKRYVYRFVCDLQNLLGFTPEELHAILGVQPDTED
Method in brief: as §1

SPDEF = target: T9, SPDEF (Homo sapiens, UniProt O95238 1-335); settings: protein: recombinant; tags: N-terminal GST; dsDNA, one strand shown
T9 sequence: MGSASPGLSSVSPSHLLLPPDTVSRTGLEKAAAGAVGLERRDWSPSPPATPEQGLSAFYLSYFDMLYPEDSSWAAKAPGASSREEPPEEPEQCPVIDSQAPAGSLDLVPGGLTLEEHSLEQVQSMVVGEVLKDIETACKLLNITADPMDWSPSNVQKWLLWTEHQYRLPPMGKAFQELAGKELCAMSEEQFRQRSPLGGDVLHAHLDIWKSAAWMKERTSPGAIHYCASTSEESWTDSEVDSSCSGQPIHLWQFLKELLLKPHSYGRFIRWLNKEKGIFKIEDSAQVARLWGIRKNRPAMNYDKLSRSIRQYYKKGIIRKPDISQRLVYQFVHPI
Method in brief: as §1

ETV7 = target: T10, ETV7 (Homo sapiens, UniProt Q9Y603 1-341); settings: protein: recombinant; tags: N-terminal GST; dsDNA, one strand shown
T10 sequence: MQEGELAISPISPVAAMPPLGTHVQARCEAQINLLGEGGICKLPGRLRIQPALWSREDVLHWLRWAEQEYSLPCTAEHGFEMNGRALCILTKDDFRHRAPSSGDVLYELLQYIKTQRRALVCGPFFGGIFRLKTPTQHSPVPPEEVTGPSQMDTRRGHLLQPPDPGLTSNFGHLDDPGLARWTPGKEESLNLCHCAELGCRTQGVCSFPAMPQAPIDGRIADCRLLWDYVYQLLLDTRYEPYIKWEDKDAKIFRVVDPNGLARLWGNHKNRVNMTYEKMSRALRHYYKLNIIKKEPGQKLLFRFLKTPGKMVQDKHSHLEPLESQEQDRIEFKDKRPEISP
Method in brief: as §1

ELF5 = target: T11, ELF5 (Homo sapiens, UniProt Q9UKW6-2 1-255); settings: protein: recombinant; tags: N-terminal GST; dsDNA, one strand shown
T11 sequence: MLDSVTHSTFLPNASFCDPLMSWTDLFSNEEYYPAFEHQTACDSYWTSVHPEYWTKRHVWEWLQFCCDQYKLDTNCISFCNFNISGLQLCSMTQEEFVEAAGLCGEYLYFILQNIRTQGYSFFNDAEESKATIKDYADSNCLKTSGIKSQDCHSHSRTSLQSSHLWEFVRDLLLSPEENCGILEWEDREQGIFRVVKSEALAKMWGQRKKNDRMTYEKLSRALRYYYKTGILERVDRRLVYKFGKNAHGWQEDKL
Method in brief: as §1

ETV3 = target: T12, ETV3 (Homo sapiens, UniProt P41162-2 1-143); settings: protein: recombinant; tags: N-terminal GST; dsDNA, one strand shown
T12 sequence: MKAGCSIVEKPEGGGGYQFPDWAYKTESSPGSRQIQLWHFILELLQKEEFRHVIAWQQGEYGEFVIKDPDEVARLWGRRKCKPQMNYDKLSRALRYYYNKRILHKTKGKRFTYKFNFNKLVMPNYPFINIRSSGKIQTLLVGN
Method in brief: as §1

ETV6 = ETV6 (Homo sapiens, UniProt P41212 1-452); settings: protein: recombinant; tags: N-terminal GST; dsDNA, one strand shown
Method in brief: as §1

Sequence of HSF1 (Q00613 whole entry): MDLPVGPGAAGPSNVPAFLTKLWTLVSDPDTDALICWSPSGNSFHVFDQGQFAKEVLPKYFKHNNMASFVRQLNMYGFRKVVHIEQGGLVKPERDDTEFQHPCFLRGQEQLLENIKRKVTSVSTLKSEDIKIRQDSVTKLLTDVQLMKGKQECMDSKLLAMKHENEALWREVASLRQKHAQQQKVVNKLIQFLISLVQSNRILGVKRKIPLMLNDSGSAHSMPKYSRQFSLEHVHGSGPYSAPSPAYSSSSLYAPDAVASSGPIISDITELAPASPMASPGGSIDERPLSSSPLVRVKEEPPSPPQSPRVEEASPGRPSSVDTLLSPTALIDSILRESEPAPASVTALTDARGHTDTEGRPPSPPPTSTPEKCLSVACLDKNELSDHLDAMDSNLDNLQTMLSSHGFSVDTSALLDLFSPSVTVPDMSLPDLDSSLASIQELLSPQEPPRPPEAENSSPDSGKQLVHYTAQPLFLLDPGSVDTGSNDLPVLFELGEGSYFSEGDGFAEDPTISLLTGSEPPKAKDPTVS
Sequence of ELF4 (Q99607 whole entry): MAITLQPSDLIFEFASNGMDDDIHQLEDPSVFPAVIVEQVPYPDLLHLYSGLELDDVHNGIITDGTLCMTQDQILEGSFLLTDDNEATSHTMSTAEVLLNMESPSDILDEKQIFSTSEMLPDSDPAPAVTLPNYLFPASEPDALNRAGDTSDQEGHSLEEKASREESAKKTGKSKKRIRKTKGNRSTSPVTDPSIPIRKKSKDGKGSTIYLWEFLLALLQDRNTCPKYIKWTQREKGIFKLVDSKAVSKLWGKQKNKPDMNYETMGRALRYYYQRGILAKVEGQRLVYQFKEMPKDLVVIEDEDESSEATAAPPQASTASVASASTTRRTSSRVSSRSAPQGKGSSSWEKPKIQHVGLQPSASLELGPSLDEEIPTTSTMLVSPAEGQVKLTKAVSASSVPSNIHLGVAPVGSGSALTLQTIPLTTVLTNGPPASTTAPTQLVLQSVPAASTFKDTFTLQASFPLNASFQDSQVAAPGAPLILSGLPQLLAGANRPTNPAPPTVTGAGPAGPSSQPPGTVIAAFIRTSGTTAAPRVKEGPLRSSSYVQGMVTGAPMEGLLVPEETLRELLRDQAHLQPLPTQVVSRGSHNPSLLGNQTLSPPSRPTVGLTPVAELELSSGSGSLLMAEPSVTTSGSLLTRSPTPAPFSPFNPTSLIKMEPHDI
Sequence of ETV6 (P41212 whole entry): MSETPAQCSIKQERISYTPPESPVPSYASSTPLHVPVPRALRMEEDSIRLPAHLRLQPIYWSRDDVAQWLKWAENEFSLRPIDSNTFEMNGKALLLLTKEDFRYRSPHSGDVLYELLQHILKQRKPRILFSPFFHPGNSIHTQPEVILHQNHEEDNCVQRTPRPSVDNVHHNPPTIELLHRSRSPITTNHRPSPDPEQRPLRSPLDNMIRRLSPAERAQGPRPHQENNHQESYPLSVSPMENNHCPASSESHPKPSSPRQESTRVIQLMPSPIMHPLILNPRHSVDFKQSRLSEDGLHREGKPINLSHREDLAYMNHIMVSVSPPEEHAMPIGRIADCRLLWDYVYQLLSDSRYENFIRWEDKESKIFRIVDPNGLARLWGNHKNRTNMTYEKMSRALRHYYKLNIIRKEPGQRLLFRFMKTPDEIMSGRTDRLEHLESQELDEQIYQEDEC
Sequence of ETV5 (P41161 whole entry): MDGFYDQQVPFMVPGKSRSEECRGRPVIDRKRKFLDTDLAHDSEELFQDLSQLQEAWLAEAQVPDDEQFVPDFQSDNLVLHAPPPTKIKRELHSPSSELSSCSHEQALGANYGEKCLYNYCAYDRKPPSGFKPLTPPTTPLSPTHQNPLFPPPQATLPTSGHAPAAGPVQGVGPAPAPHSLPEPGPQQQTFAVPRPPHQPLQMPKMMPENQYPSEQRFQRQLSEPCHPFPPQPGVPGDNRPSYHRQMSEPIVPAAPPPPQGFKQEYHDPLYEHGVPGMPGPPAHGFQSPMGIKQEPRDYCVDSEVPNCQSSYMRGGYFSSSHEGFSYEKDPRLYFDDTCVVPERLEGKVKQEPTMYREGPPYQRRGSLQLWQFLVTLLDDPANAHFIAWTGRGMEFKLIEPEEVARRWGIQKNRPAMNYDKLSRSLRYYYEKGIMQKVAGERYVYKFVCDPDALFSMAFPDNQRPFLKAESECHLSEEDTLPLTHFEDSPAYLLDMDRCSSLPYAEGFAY
Sequence of ETV1 (P50549 whole entry): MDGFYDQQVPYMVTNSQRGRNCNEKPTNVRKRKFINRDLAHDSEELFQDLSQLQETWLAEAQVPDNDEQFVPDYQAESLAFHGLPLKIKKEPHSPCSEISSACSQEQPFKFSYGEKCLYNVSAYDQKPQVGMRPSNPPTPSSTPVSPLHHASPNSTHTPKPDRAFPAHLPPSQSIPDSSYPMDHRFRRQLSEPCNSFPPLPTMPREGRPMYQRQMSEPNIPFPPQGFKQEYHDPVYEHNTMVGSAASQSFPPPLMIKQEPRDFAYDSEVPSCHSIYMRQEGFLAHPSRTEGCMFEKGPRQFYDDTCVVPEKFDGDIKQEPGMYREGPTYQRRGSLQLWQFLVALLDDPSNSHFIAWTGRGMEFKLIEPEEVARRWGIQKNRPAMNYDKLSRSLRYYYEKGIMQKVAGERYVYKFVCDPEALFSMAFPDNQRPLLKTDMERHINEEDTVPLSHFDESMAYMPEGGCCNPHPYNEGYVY

Row | Sequence | binding signal (FEV) | binding signal (ETV5) | binding signal (HSF1) | binding signal (SPIC) | binding signal (ELF4) | binding signal (ELK4) | binding signal (ETV2) | binding signal (ELF3) | binding signal (ETV1) | binding signal (ERF) | binding signal (ETV3L) | binding signal (ETS2) | binding signal (SPDEF) | binding signal (ETV7) | binding signal (ELF5) | binding signal (ETV3) | binding signal (ETV6)
1 | TGAATG | 1.19 fold enrichment (6-mer frequency, TF over GST control) | 1.1 fold enrichment (6-mer frequency, TF over GST control) | 1.15 fold enrichment (6-mer frequency, TF over GST control) | 1.03 fold enrichment (6-mer frequency, TF over GST control) | 1.16 fold enrichment (6-mer frequency, TF over GST control) | 1.2 fold enrichment (6-mer frequency, TF over GST control) | 1.37 fold enrichment (6-mer frequency, TF over GST control) | 1.08 fold enrichment (6-mer frequency, TF over GST control) | 1.14 fold enrichment (6-mer frequency, TF over GST control) | 1.14 fold enrichment (6-mer frequency, TF over GST control) | 1.2 fold enrichment (6-mer frequency, TF over GST control) | 1.25 fold enrichment (6-mer frequency, TF over GST control) | 1.28 fold enrichment (6-mer frequency, TF over GST control) | 1.21 fold enrichment (6-mer frequency, TF over GST control) | 1.21 fold enrichment (6-mer frequency, TF over GST control) | 1.2 fold enrichment (6-mer frequency, TF over GST control) | 1.22 fold enrichment (6-mer frequency, TF over GST control)
2 | CGCCGA | 1.21 fold enrichment (6-mer frequency, TF over GST control) | 1.13 fold enrichment (6-mer frequency, TF over GST control) | 1.2 fold enrichment (6-mer frequency, TF over GST control) | 1.18 fold enrichment (6-mer frequency, TF over GST control) | 1.26 fold enrichment (6-mer frequency, TF over GST control) | 1.28 fold enrichment (6-mer frequency, TF over GST control) | 1.16 fold enrichment (6-mer frequency, TF over GST control) | 1.03 fold enrichment (6-mer frequency, TF over GST control) | 1.15 fold enrichment (6-mer frequency, TF over GST control) | 1.34 fold enrichment (6-mer frequency, TF over GST control) | 1.21 fold enrichment (6-mer frequency, TF over GST control) | 1.22 fold enrichment (6-mer frequency, TF over GST control) | 1.15 fold enrichment (6-mer frequency, TF over GST control) | 1.05 fold enrichment (6-mer frequency, TF over GST control) | 1.1 fold enrichment (6-mer frequency, TF over GST control) | 1.16 fold enrichment (6-mer frequency, TF over GST control) | 1.16 fold enrichment (6-mer frequency, TF over GST control)
